Hit rate of the full screen: of about 53,000 compounds, about 900 (1.7%) showed an effect of 50% or more. The sample holds strong results, similar compounds and a random draw of the others, so the mix is not that of the screen.
These compounds were tested on Mycobacterium tuberculosis (assay: Cornell - Phenotypic assay to identify agents that inhibit growth of Mycobacterium tuberculosis). Details: 10 mM as filed; unlikely as a test dose.
Format: functional
Set-up: scale not given: direction of the effect not stated beside the values

Structure (SMILES) | Percent Effect [%]
CCNC(=O)NCc1ccc(-n2ccc(C(F)(F)F)n2)cc1 | 21.88
Cc1ccc(OCCN2CCC(c3nc(C)n4c(C)csc34)CC2)cc1 | 54.47
NC(=O)C1(CCCc2ccccn2)CCCN(Cc2ncc[nH]2)C1 (centres undefined) | -6.495
Cn1ccnc1-c1nc(N2CCCCC2)ncc1-c1ccccc1F | 56.75
Cc1nnc2n1CCN(C(=O)c1cc(C)n(-c3ccccc3)c1C)C2 | -35.93
Cc1occc1C(=O)N1CCCC(C2=Nc3ccccc3S(=O)(=O)N2)C1 (centres undefined) | 60.62
Cc1cc(NCCO)nc2[nH]nc(N)c12 | 15.94
CN1C(=O)C2(CCN(C(=O)C3CCOCC3)CC2)c2ccccc21 | 10.41
COCc1ccc(CNc2cnn(C(C)(C)C)c(=O)c2Cl)cc1 | 55.73
Cc1cccc(CS(=O)(=O)c2nnc([C@@H](N)Cc3ccccc3)o2)c1.Cl | -11.8
CCCn1nnnc1CN(C)C(C)c1ccc(C)cc1 (centres undefined) | 18.09
CCCc1cncnc1N1CCC(NCc2ccc(O)cc2)CC1 | 28.01
Cc1cc(C(=O)N2C[C@@H]3OCCN(CCN4CCCC4)[C@@H]3C2)c(C)o1.O=C(O)C(F)(F)F | -34.44
COc1ccccc1OCCN(C)c1cc(C)nc(N)n1 | -1.717
O=C(Cc1ccccc1)NCc1ncc(-c2ccccc2C(=O)O)cn1 | 23.42
CCn1nccc1CN(C)c1nc(N)nc2c1nc(C)n2C | -2.939
Cc1cnn(C2CCCN(C(=O)CCCc3ccccn3)C2)c1 (centres undefined) | 2.711
O=C(O)c1cccn1-c1ccc2c(c1)OCCO2 | 28.73
Cc1nc(C)c2c(n1)CCN(Cc1ccco1)CC2 | -0.9283
COC(=O)N1CC2=CC(C)(C)COc3ccc(OC)c(c32)C1 | 31.49
CC1Cn2c(nc3c2c(=O)[nH]c(=O)n3C)O1 (centres undefined) | -12.37
COc1ccccc1CN(Cc1cccs1)S(=O)(=O)N(C)C(C)C | 41.56
COc1cccc2c1OCC(Cc1ccc(N)nc1C)C2 (centres undefined) | 28.19

Structure (SMILES) | Percent Effect [%]
FC(F)(F)c1ccc(-c2cc(NC3CCNCC3)nc3[nH]ccc23)nc1 | 3.154
COc1ncccc1CNCc1c(C)nn(C)c1N(C)C | -66.33
CNc1ncc(C(=O)N2CCOC(C(=O)N3CCCCCC3)C2)cn1 (centres undefined) | -4.246
Cc1noc(-c2ccc(-n3ncc(C(=O)O)c3C)nc2)n1 | 11.73
Cc1ccc(OCCC(=O)N2CCN(c3cnccn3)CC2)cc1C | 39.73
O=C(c1ccc(COc2ccc(Cl)cc2)o1)N1N=CCC1(O)C(F)(F)F (centres undefined) | 61.62
Cc1ccc(-c2nnc(CN3CC(n4cc(C)cn4)C3)o2)cc1 | 82.45
Cc1cccc(NC(C)C(=O)Nc2nccs2)c1 (centres undefined) | 6.251
Cc1cc(C)n(CCNc2ncnc3c2NC(=O)CN3)n1 | 18.99
Cc1cn2c(n1)CCC(NC(=O)c1oc(Br)cc1C)C2 (centres undefined) | -43.16
CCC1CN(CCNS(C)(=O)=O)c2ccccc2O1 (centres undefined) | 23.74
Cc1cnn(CCNCc2ccc(OCc3cccnc3)cc2)c1 | -17.94
CCn1nc(C)c(CNC(=O)c2nnc3ccc(Cl)cc3n2)c1C | 64.24
CCOc1cccc(CNc2cccc(C(=O)OC)c2)c1O | 2.238
Cn1ccc(NC(=O)Cc2ccccc2F)n1 | -2.791
O=C(CCn1cccn1)N1CC[C@@H](c2ccc3ccccc3c2)[C@H](O)C1 | -1.48
O=C(O)C(F)(F)F.c1cncc(C2CC3(CCN(c4cnccn4)CC3)c3ccccc32)c1 (centres undefined) | 50.88
Cc1cnn(CC2CCCN2C(=O)c2ccc3nnc(C)n3c2)c1 (centres undefined) | 107.3
CC(NC(=O)OC(C)(C)C)c1nnc(S(=O)(=O)Cc2ccccc2Cl)o1 (centres undefined) | 105.8
O=C(Nc1ccnc(OC2CCOC2)c1)c1ccccc1Cl (centres undefined) | 61.48
O=C(c1cc[nH]n1)N1CCOCC2(C1)CN(c1ccccc1)C(=O)CO2 (centres undefined) | 56
O=C(Nc1ccnn1Cc1ccc(Cl)cc1)C1CCS(=O)(=O)C1 (centres undefined) | -30.31
Cc1ncc(C(=O)NCCNC(=O)c2ccccc2)s1 | -13.65

Structure (SMILES) | Percent Effect [%]
CCN1CCN(c2ccc(NC(C)c3nc(C(C)C)no3)c(C)c2)CC1 (centres undefined) | 73.38
CC(C)NC(=O)NCC(Cc1ccc(F)cc1)C(N)=O (centres undefined) | -16.75
Cc1ncc(C(=O)NCCNc2ncccn2)s1 | -0.6021
CNc1nc(C(=O)NCc2cccnc2N(C)C2CCCCC2)cs1 | 51.53
CSCCCNC(=O)C(c1ccccc1C)N(C)C (centres undefined) | 37.97
Cc1cc2nc(O)c(O)nc2cc1S(=O)(=O)NC1CC1 | 1.29
COCCN1CC[C@]2(CN(C(=O)c3ccc[nH]3)C[C@H]2C)C1=O | 14.18
Cc1cc(N(C)CC2COc3ccccc3O2)nc(N)n1 (centres undefined) | 18.45
CN1CCCc2cc(-c3cncn3CC(=O)NC(C)(C)C)ccc21.Cl | 13.27
Cc1ncc(C(=O)N2CC(C(=O)N3CCOCC3)C2)c(C)n1 | -7.514
CCn1cc(CNC(=O)C(C)C)cn1 | 7.058
COc1ccc2[nH]cc(-c3ccnc(N4CCC(C)CC4)n3)c2c1 | 24.84
COCCC(=O)N1C[C@H]2CN(Cc3cccnc3)C(=O)[C@H]2C1.O=C(O)C(F)(F)F | 9.901
COCCNC(=O)N1CCCC(COc2ccccc2)C1 (centres undefined) | 32.08
CCC(C)(C)n1nnnc1C(c1cccs1)N1CCCCC1 (centres undefined) | 33.43
Cc1nc(CN2CCCN(C(=O)CC(C)n3cccc3)CC2)cs1 (centres undefined) | 7.748
Cc1cn2c(n1)CCC(NC(=O)CCCn1cncn1)C2 (centres undefined) | -12.33
Cn1cccc1C(=O)N1CCC2(CC1)CN(S(C)(=O)=O)c1ccccc12 | 9.432
COCc1nn(Cc2ccc(Br)s2)c(=O)o1 | 6.613
Cc1noc(Cl)c1CCC(=O)N1CCCCC1Cn1cccn1 (centres undefined) | -3.884
Cc1cnc(N2CCc3onc(COc4cccnc4)c3C2)nc1 | -20.46
COc1cc2nc(NCc3ccc(C)nc3)nc(N)c2cc1OC | 50.73
Cc1cc(C(F)(F)F)nc(CNc2cc(C)nc3cc(C)nn23)n1 | 13.97
